According to PubChem BioAssay (NCI):
About 83,000 compounds went through this panel and 20% of them were active in at least one assay; those are over-represented in the sample as a whole.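 Note: values are percent growth. 100 is the growth of untreated cells, values between 100 and 0 indicate rising inhibition; between -100 and 0 indicates cell death.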 Values without a mark were called inactive. Active and inactive are the calls of the source. The calls were made as follows: active = growth percent below 10; inactive = the rest.

What was measured:
Assay in all cases: NCI-60 one-dose screen, 48 h (100 = growth as untreated, 0 = no growth, -100 = all killed)
Conditions in all cases: 10 µM unless noted
DU-145 prostate = tested on: DU-145 prostate
K-562 leukemia = tested on: K-562 leukemia
MALME-3M melanoma = tested on: MALME-3M melanoma
MDA-MB-231 breast = tested on: MDA-MB-231 breast
RXF 393 renal = tested on: RXF 393 renal
SF-268 CNS = tested on: SF-268 CNS
SF-295 CNS = tested on: SF-295 CNS
UACC-257 melanoma = tested on: UACC-257 melanoma
M14 melanoma = tested on: M14 melanoma
HCT-15 colon = tested on: HCT-15 colon
HT29 colon = tested on: HT29 colon
SNB-75 CNS = tested on: SNB-75 CNS
SNB-19 CNS = tested on: SNB-19 CNS
U251 CNS = tested on: U251 CNS
PC-3 prostate = tested on: PC-3 prostate
SK-MEL-5 melanoma = tested on: SK-MEL-5 melanoma
UACC-62 melanoma = tested on: UACC-62 melanoma
SK-MEL-28 melanoma = tested on: SK-MEL-28 melanoma
LOX IMVI melanoma = tested on: LOX IMVI melanoma

Row | SMILES | growth (DU-145 prostate) | growth (K-562 leukemia) | growth (MALME-3M melanoma) | growth (MDA-MB-231 breast) | growth (RXF 393 renal) | growth (SF-268 CNS) | growth (SF-295 CNS) | growth (UACC-257 melanoma) | growth (M14 melanoma) | growth (HCT-15 colon) | growth (HT29 colon) | growth (SNB-75 CNS) | growth (SNB-19 CNS) [%] | growth (U251 CNS) | growth (PC-3 prostate) | growth (SK-MEL-5 melanoma) | growth (UACC-62 melanoma) [%] | growth (SK-MEL-28 melanoma) | growth (LOX IMVI melanoma)
1 | CCCCCCCCSC1=CC(=O)C(OC)=C(OC)C1=O | 68.5% | 3.59% (active) | -53.4% (active) | 24.2% | -69.7% (active) | 43.6% | 74.1% | -35.3% (active) | 26.6% | 10.9% | 35.4% | 75.7% | 79.3 | 42.5% | -13.9% (active) | 4.84% (active) | 42.9 | 72.4% | 
2 | CCOC(=O)c1c2c(n3ccc(NC(=O)CCN(CC)CC)cc13)C(=O)c1ncccc1C2=O | 66.5% | 49.7% | 76.9% | 42.4% | 67.2% | 41.9% | 38% | 57.3% | 49.7% | 50.3% | 38.4% | 33% | 53.3 | 53.2% | 61.1% | 45.1% | 50.8 | 88.8% | 10.3%
3 | Nc1nc2c(c3ncccc13)C(c1cccc(Br)c1)Cc1ncccc1-2 (configuration not stated) | 19.8% | 10.3% | 58.4% | 20.4% | -7.52% (active) | 56.4% | 7.75% (active) | 37.9% | 11.2% | 17.6% | 0.652% (active) | 30.1% | 31.6 | 11.3% | 25.6% | 31.8% | 27.4 | 55.1% | 38.9%
4 | CC1=C(NCCN2CCCC2)C(=O)c2c(OCc3ccc(F)c(Cl)c3)cccc2C1=O | 84.3% | 17% | 44.3% | 59.1% | 71.8% | 70.5% | 45.6% | -63.9% (active) | -73.7% (active) | 49.1% | 20.5% | 69.9% | 93 | 57.8% | 60.3% | 59% | 91.7 | -53.4% (active) | 12.9%
5 | COc1ccc(-c2cc(=O)[nH]c3c(OC)c4ccccc4c(OC)c23)cc1 | 2.29% (active) | 8.05% (active) | 51.3% | 35.6% | 9.4% (active) | 34.8% | 8.09% (active) | 73.8% | 1.54% (active) | 26.3% | 2.07% (active) | 13.3% | 50.5 | 23.8% | 14.8% | 18.8% | 21.1 | 56.6% | 46.9%
6 | C=C1CCC2C3(C)COC(c4ccc(SC)cc4)OC3CCC2(C)C1C/C=C1/C(=O)OCC1O (configuration not stated) | 88.1% | 20.1% | 100% | 87.9% | 42.6% | 88.7% | 81.9% | 91.5% | 69.3% | 68.7% | 34.4% | 73% | 109 | 60.7% | 57.6% | 65.3% | 66.3 | 104% | 23.3%
7 | CCN(CC)CCCCNc1ccc(NCCCCN(CC)CC)c2c1C(=O)c1ccccc1C2=O | 94.1% | 1.87% (active) | 132% | 80.5% | 74.9% | 101% | 110% | 97.9% | -36.6% (active) | 76.2% | -54.8% (active) | 142% | 106 | 85.5% | 94.1% | 106% | 111 | 116% | -56.6% (active)
8 | O=C(CN1CCN(c2cc3c(cc2F)c(=O)c(C(=O)O)cn3C2CC2)CC1)Nc1nc(-c2ccc(Cl)cc2)cs1 | 32% | 25.3% | 31.6% | 24.6% | 23.3% | 29.7% | 10.8% | 7.83% (active) | 27.5% | 15.7% | 10.4% | 32.6% | 22.5 | 8.26% (active) | 17.7% | 10.4% | 20.1 | 42.6% | -42.4% (active)
9 | Cc1ccc(Nc2nc(N)nc(Nc3ccc4ccccc4c3)n2)cc1 | 58.5% | 20.2% | 83.9% | 47.9% | 27.3% | 46.3% | 53.3% | 54.3% | 44% | 29.3% | 11.2% | 25% | 61.7 | 17.7% | 32.7% | 47.7% | 18.4 | 62% | 
10 | O=C1CC(c2nc3ccccc3s2)CN1C1CCCCC1 (configuration not stated) | 104% | 96.7% | 90.8% | 86.8% | 107% | 99.1% | 92.9% | 98.6% | 99.1% | 99.7% | 95.4% | 83.7% | 105 | 94.5% | 90.1% | 96.3% |  | 101% | 93%
11 | O=C(Nc1cccc2[nH]c(C(F)(F)F)nc12)c1ccc(Br)cc1F | 46.8% | 13% | 17.9% | 30.7% | 51.8% | 29.1% | 35.3% | 40.1% | 48.7% | 28.5% | 61.9% | 60.8% | 29.7 | 18.9% |  | -32.8% (active) |  |  | 35.9%
12 | CS(=O)(=O)c1c(Nc2ccccc2)n[nH]c1N | 115% | 93.2% | 124% | 103% | 114% | 111% | 126% | 105% | 113% | 101% | 97.3% | 114% | 91.1 | 105% | 82.5% | 101% |  |  | 89.8%
13 | COc1cc(-c2cnc3nonc3n2)c(OC)c2c1OCO2 | 113% | 49.2% | 91.5% | 89.4% | 90.9% | 99% | 104% | 93.6% | 107% | 87.5% | 104% | 95.7% | 108 | 93.5% | 76.2% | 96.2% | 106 | 111% | 
14 | COc1ccc(-c2cnoc2-c2cc(OC)c3c(c2)OCCO3)cc1 | -9.77% (active) | 6.93% (active) | 62.8% | -23.8% (active) | 32.3% | 19.9% | 9.28% (active) | 69.7% | 7.58% (active) | 4.48% (active) | 1.26% (active) | 13.2% | 29.5 | -17% (active) |  | -27.8% (active) |  |  | 17.4%
15 | COc1ccc2nc3cc(Cl)ccc3c(N3CCN(c4nccc(NCc5ccccc5)n4)CC3)c2c1 | 78.7% | 33% | 113% | 67.5% | 42.2% | 72.3% | 81.6% | 88% | 96.3% | 47.5% | 52.7% | 69.2% | 96 | 69% |  | 84% |  | 80.7% | 31.3%
16 | N#CC1=C(N)Oc2c(ccc3ccccc23)C1c1cccs1 (configuration not stated) | -21.2% (active) | 0.938% (active) | 36.4% | -9.69% (active) | 8.35% (active) | 9.29% (active) | 24.7% | 75.1% | 17.3% | 13.5% | 5.33% (active) | 4.67% (active) | 49.7 | 13.3% | 22.5% | -35.9% (active) | 29.3 | 41.1% | 
17 | COC(=O)C12C3C(=O)N(c4ccc(OC)cc4)C(=O)C3C(c3cn(-c4ccccc4)nc3C)N1[C@H](c1cn(-c3ccccc3)nc1C)[C@@H]1C(=O)N(c3ccc(OC)cc3)C(=O)[C@@H]12 (some centres not stated) | 109% | 92.3% | 108% | 108% | 102% | 104% | 91.8% | 98% | 105% | 101% | 103% | 89.9% | 91.1 | 93.9% | 87% | 99.7% | 96.8 | 105% | 
